What is called inhibition is the relative decrease from the control value, in per cent.

Results on 87 compounds are retold here after PubChem BioAssay AID725 (NMMLSC, 2007).

Fewer than 10 of roughly 1,300 compounds were called active. Not all results are given here. Values without a mark were called inactive. The rule behind the calls is not given here.

N-formyl peptide receptor 2 (Homo sapiens), sequence (P25090 whole entry, looked up): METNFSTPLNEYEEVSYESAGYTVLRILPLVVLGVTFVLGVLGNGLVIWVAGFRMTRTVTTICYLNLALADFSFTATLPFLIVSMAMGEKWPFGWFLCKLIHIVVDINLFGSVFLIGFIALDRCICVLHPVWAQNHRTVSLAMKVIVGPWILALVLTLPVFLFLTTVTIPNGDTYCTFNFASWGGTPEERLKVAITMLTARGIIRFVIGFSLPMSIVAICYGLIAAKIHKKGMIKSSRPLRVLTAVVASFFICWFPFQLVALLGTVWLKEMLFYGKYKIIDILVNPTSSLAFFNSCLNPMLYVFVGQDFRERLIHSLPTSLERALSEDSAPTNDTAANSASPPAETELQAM

The assay addresses N-formyl peptide receptor 2 (Homo sapiens) (UniProt P25090). In words: FPRL1 fluorescent ligand binding inhibitors, primary screen, selectivity assay for FPR ligand SAR project, cell-based, flow cytometry, HTS counterscreen (AID 725). Particulars: FPRL1-expressing cells, active compounds read high, concentration not given here. In general terms: A flow cytometer gives signals particle by particle.
With `Cc1ccc(C2/C(=C(\O)c3ccc(F)cc3)C(=O)C(=O)N2CCN2CCOCC2)o1` (configuration not stated), the inhibition was 5.6%.

As to `COC(=O)c1c(NC(=O)c2cc(OC)c(OC)c(OC)c2)sc(C)c1C`, the inhibition is -10.3%.

In the case of `Cc1ccc(S(=O)(=O)NC(CC(=O)O)c2cccc(Cl)c2)c(C)c1` (configuration not stated), the inhibition is -6.5%.

Turning to `Cc1ccc(/C(O)=C2/C(=O)C(=O)NC2c2ccc3c(c2)OCO3)cc1` (configuration not stated), the inhibition was 1.1%.

Regarding `CCOc1ccc(N(C)C(=O)[C@H]2[C@@H]3C[C@@H]4[C@H]2C(=O)O[C@@H]4C3)cc1`, the inhibition is 19.5%.

Take `COc1ccc(C2C(C(=O)c3cc4ccccc4o3)=C(O)C(=O)N2CCN(C)C)cc1OC` (configuration not stated): the inhibition was 9.3%.

On to `Cc1ccc2c(c1)oc(=O)n2C(=O)COc1ccccc1`, for which the inhibition was 4.9%.

As to `O=C(O)C1CCCCC1C(=O)Nc1ccc(O)cc1` (configuration not stated), the inhibition is -4.1%.

As to `CCCCn1c(=O)c2c(nc3n2CCN3Cc2ccco2)n(C)c1=O`, the inhibition is -0.5%.

On to `O=C(Nc1cccc(C(=O)N(Cc2ccccc2)Cc2ccccc2)c1)[C@@H]1[C@H]2C[C@H]3[C@@H]1C(=O)O[C@H]3C2`, for which the inhibition was 3.8%.

As to `Cc1ccc(Oc2c(C(F)(F)F)oc3c(CN4CCC(C)CC4)c(O)ccc3c2=O)cc1`, the inhibition is -2.8%.

As for `CC(C)OC(=O)c1c(NC(=O)C2CCCCC2)sc2c1CCCC2`, the inhibition was -2.7%.

Take `CCOC(=O)c1cc(C(C)C)sc1NC(=O)CCCC(=O)O`: the inhibition is -4.7%.

With `O=C1C(=O)N(CCN2CCOCC2)C(c2ccncc2)/C1=C(\O)c1ccccc1` (configuration not stated), the inhibition was 0.7%.

As to `O=C1C(=O)N(CCc2c[nH]c3ccccc23)C(c2cccnc2)/C1=C(/O)c1ccc(Cl)cc1` (configuration not stated), the inhibition was -0.1%.

For the compound `CCOC(=O)C1=C(C)N(c2ccc(C)cc2)C(=O)/C1=C\c1ccccc1OC`, the inhibition is -4.9%.

In the case of `CCn1c2c(c(=O)n3ncc(C(=O)O)c13)CN(Cc1ccccc1)CC2`, the inhibition was 9.1%.

`COc1ccc(C2/C(=C(\O)c3ccc(C)cc3)C(=O)C(=O)N2CCN2CCOCC2)c(OC)c1` (configuration not stated): the inhibition is -7%.

For the compound `CCOC(=O)c1c(NC(=O)c2csc3c2CCCC3)sc2c1CCCC2`, the inhibition was -7%.

For the compound `O=C(CSc1nnc(-c2ccco2)o1)c1cccc2ccccc12`, the inhibition is -5.2%.

As to `NC(=O)c1c(NC(=O)C2CC3CCC2C3)sc2c1CCCC2` (configuration not stated), the inhibition was 9%.

As to `O=C(C(c1ccccc1)N1Cc2ccccc2C1=O)N1CCCCCC1` (configuration not stated), the inhibition is 1.9%.

As to `Cc1cc(C)n(Cc2c(C(=O)N3CCC(C)CC3)noc2C)n1`, the inhibition was 18.2%.

For the compound `O=C(c1ccccc1F)N1c2ncnn2C2(CCCCC2)[C@@H]2CCCC[C@@H]21`, the inhibition is 2.4%.

With `Cc1ccc(N2C(=O)CSC2c2ccc(C(C)(C)C)cc2)cc1C` (configuration not stated), the inhibition is -24.8%.

Consider `COc1ccc(-c2c(C)[nH]n3c(=O)c4c(nc23)CCCC4)cc1`, for which the inhibition is -4.2%.

On to `CCOc1ccc(C2/C(=C(/O)c3ccccc3)C(=O)C(=O)N2CC(C)O)cc1` (configuration not stated), for which the inhibition was -1.6%.

On to `CCOc1ccc(C2/C(=C(/O)c3ccccc3)C(=O)C(=O)N2c2ccc(C)c(Br)c2)cc1` (configuration not stated), for which the inhibition is 1.2%.

As to `CCN(CC)Cc1c(O)ccc2c(=O)c(-c3ccc(OC)c(OC)c3)c(C(F)(F)F)oc12`, the inhibition was -8.6%.

Consider `COc1ccccc1C1SCCN1S(=O)(=O)c1ccc(F)cc1` (configuration not stated), for which the inhibition is 11.3%.

Take `Cc1cc(C)cc(N2C(=O)CSC2c2ccccc2Br)c1` (configuration not stated): the inhibition was -7.5%.

`COC(=O)c1c(NC(=O)c2cccc(Cl)c2)sc2c1CCCC2`: the inhibition is 4.4%.

In the case of `CCC(Sc1nc2ncccc2o1)C(=O)Nc1ccccc1OC` (configuration not stated), the inhibition is -16.4%.

In the case of `O=C(CCCC(=O)c1ccccc1)Nc1cc(F)ccc1F`, the inhibition is -27.4%.

As for `CCOC(=O)C1=C(C)N(c2ccc(C)c(C)c2)C(=O)/C1=C\c1ccccc1OC`, the inhibition was -8.1%.

On to `COC(=O)c1c(NC(=O)c2cccs2)sc(C)c1C`, for which the inhibition is 1.5%.

On to `COc1ccc(C2C(C(=O)c3cccs3)=C(O)C(=O)N2Cc2cccnc2)cc1OC` (configuration not stated), for which the inhibition was -3.8%.

Turning to `CCCOc1ccc(C2C(C(=O)c3cc4ccccc4o3)=C(O)C(=O)N2CCN(C)C)cc1` (configuration not stated), the inhibition is -0.2%.

For `Cc1ccc(/C(O)=C2\C(=O)C(=O)N(c3nnc(C)s3)C2c2ccc(Cl)cc2)cc1` (configuration not stated), the inhibition was -9.8%.

As to `CCOC(=O)c1cnn2c(=O)c3c(n(CC)c12)CCN(Cc1ccc(OC)cc1)C3`, the inhibition was 1.3%.

As for `CCOC(=O)c1c(NC(=O)c2cccs2)sc2c1CCC(C(C)(C)C)C2` (configuration not stated), the inhibition is -4.5%.

For the compound `CC(c1cccs1)N(Cc1ccco1)C(=S)Nc1ccccc1Cl` (configuration not stated), the inhibition was 10.4%.

Take `CN1C(=O)C2(/C(=C(/O)c3ccccc3)C(=O)C(=O)N2CC2CCCO2)c2ccccc21` (configuration not stated): the inhibition was -3.7%.

In the case of `CCC(=O)Oc1ccc2c(C)c(Cc3ccccc3)c(=O)oc2c1C`, the inhibition is -5.7%.

Consider `CCCCCCN1C(=O)C(=O)/C(=C(\O)c2ccccc2)C1c1ccc(C(C)C)cc1` (configuration not stated), for which the inhibition was -2.5%.

As for `CCOC(=O)C1NN=C(C(=O)c2ccc(OC)cc2)C1c1ccccc1` (configuration not stated), the inhibition is 3.5%.

For `CC(C)c1ccc(C2/C(=C(\O)c3ccccc3)C(=O)C(=O)N2CCC(=O)O)cc1` (configuration not stated), the inhibition is 7.3%.

For the compound `CCCCCCc1cc2c(=O)c(-c3nc4ccccc4n3C)c(C(F)(F)F)oc2cc1O`, the inhibition is 3.9%.

In the case of `CCc1c(C)nc2c(-c3ccc(OC)c(OC)c3)c(C)[nH]n2c1=O`, the inhibition was -1.3%.

Turning to `COc1ccc(C2C(C(=O)c3ccco3)=C(O)C(=O)N2c2nnc(C)s2)cc1OC` (configuration not stated), the inhibition was 1.1%.

Consider `CCOC(=O)c1c(NC(=O)c2cccc(Cl)c2)sc(C)c1C`, for which the inhibition was 6.4%.

For the compound `Cc1sc(NC(=O)C2C3CCC(O3)C2C(=O)O)c(C(N)=O)c1-c1ccc(C(C)C)cc1` (configuration not stated), the inhibition was -4.5%.

Take `COc1ccccc1C1/C(=C(\O)c2ccccc2)C(=O)C(=O)N1c1ccc(C)c(Cl)c1` (configuration not stated): the inhibition is -1.5%.

On to `Cc1onc(-c2ccccc2Cl)c1C(=O)NC1CCCCC1`, for which the inhibition was 4.7%.

For the compound `C=CCN1C(=O)C2C(c3ccccc3)C=CC(c3ccccc3)C2C1=O` (configuration not stated), the inhibition was -6.2%.

Consider `Nc1nonc1-c1nc2ccccc2n1CC(=O)Nc1ccccc1Cl`, for which the inhibition was -1.8%.

Turning to `CCOC(=O)c1c(NC(=O)c2ccc(Cl)cc2)sc2c1CCC(C)C2` (configuration not stated), the inhibition was -4.7%.

In the case of `CCCOc1ccc(/C(O)=C2\C(=O)C(=O)N(CCN3CCOCC3)C2c2ccc(C(C)C)cc2)cc1C` (configuration not stated), the inhibition was -8.4%.

Take `O=C1C(=O)N(c2ccccn2)C(c2cccnc2)/C1=C(/O)c1ccccc1` (configuration not stated): the inhibition is 4.3%.

Consider `Cc1cc(C)c(NC(=O)CSc2nncn3c2cc2occc23)c(C)c1`, for which the inhibition was 12%.

With `Cc1cccc(N2C(=O)CSC2c2cccc(F)c2)c1` (configuration not stated), the inhibition was -31.8%.

On to `Cc1cc(=O)n2[nH]cc(C(=O)O)c2n1`, for which the inhibition was -16.5%.

On to `Cc1ccc(C2/C(=C(\O)c3ccccc3)C(=O)C(=O)N2c2nnc(C)s2)cc1` (configuration not stated), for which the inhibition is -1.8%.

As to `COc1ccc(C2C(C(=O)c3cc4ccccc4o3)=C(O)C(=O)N2c2nccs2)cc1` (configuration not stated), the inhibition is 1%.

For the compound `COc1ccccc1C(CC(=O)NCc1cccs1)n1cccc1` (configuration not stated), the inhibition is 12%.

For `O=C(c1ccc(Br)cc1)N(Cc1ccco1)Cc1ccccc1F`, the inhibition is 27.5%.

Take `O=c1c(-c2ccc(Cl)cc2)c(C(F)(F)F)oc2c(CN3CCCCC3)c(O)ccc12`: the inhibition is 2.2%.

For `O=C1C(=O)N(CCCN2CCOCC2)C(c2cccc(Br)c2)/C1=C(\O)c1ccccc1` (configuration not stated), the inhibition was 5.8%.

As for `COc1ccc(C2/C(=C(/O)c3ccccc3)C(=O)C(=O)N2c2ccc(F)cc2)c(OC)c1` (configuration not stated), the inhibition is 3.6%.

`CN1C(=O)c2ccccc2C(C(=O)N2CCCC2)C1c1cccs1` (configuration not stated): the inhibition is -3%.

For the compound `Cc1ccc(F)cc1N1C(=O)CSC1c1ccc(Br)cc1` (configuration not stated), the inhibition was 1.5%.

In the case of `CCc1cccc(C)c1NC(=S)N(Cc1ccco1)C(C)c1cccs1` (configuration not stated), the inhibition was -5.9%.

As to `CCOc1ccccc1C1C(C#N)=C(SC)NC(=O)C1C(=O)OC` (configuration not stated), the inhibition was 7.1%.

Regarding `Cc1ccc(N2C(=O)C(=O)/C(=C(\O)c3ccc(Cl)cc3)C2c2ccc(O)cc2)cc1Br` (configuration not stated), the inhibition is -2.4%.

Turning to `CCCCCCN1C(=O)C(=O)/C(=C(/O)c2ccccc2)C1c1ccc(Br)cc1` (configuration not stated), the inhibition was 0.8%.

As for `CCOc1ccccc1C(=O)N(Cc1ccc(Cl)cc1)Cc1ccco1`, the inhibition is -14.6%.

In the case of `COC(=O)c1c(NC(=O)c2ccc(Cl)c(Cl)c2)sc2c1CCCC2`, the inhibition was -2.7%.

As for `COc1cccc(Cn2c(=S)[nH]c3c(oc4ccccc43)c2=O)c1`, the inhibition was 3%.

For `O=C1C(=O)N(c2cccc(C(F)(F)F)c2)C(c2ccccc2[N+](=O)[O-])/C1=C(\O)c1ccccc1` (configuration not stated), the inhibition was -1.4%.

Consider `Cc1cccc(C(=O)N2c3ncnn3C(c3ccccc3)CC2c2ccccc2)c1` (configuration not stated), for which the inhibition was -15.7%.

`CCOC(=O)c1c(NC(=O)c2ccccc2OCC)sc2c1CCCC2`: the inhibition was -11.3%.

Consider `CCOC(=O)c1c(NC(=O)c2ccccc2C(=O)O)sc(C)c1C`, for which the inhibition was -6.4%.

`CC(C)c1ccc(CN(Cc2ccco2)C(=O)c2ccc(F)cc2)cc1`: the inhibition is -3.3%.

With `O=C1C(=O)N(c2ccc(Br)cc2)C(c2ccc(Br)cc2)/C1=C(/O)c1ccccc1` (configuration not stated), the inhibition was 0.2%.

As to `Cc1ccc(C2/C(=C(\O)c3ccc(Cl)cc3)C(=O)C(=O)N2CCN2CCOCC2)cc1` (configuration not stated), the inhibition is 0.3%.

As to `CCN1C(=O)C(O)(CC(=O)c2ccc3c(c2)OCO3)c2ccccc21` (configuration not stated), the inhibition was -4.3%.

As to `CC(O)CN1C(=O)C(=O)/C(=C(\O)c2ccccc2)C1c1cccnc1` (configuration not stated), the inhibition is 1.7%.
